Assay outcomes (PubChem BioAssay)
Methyltransferases: Primary Screen for Target Class Profiling of Small Molecule Inhibitors of Methyltransferases; purified enzyme, MTase-Glo SAH luminescence; active compounds read low; calls only at 40 µM; 25,000 tested, 3.9% active; AID 1745853, 2022; call rule not given here
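Each enzyme was reacted with SAM and its substrate, with compounds tested once at 40 uM; SAH formed was read by MTase-Glo luminescence.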
Each line names hits and unclear results; the compound was inactive in the other large screens; ! = not active in a repeat. Shown is part of a subset that was picked to be rich in hits.

Cc1cccc(CN2C(=O)c3cc4ccccc4n3CC2(C)C(=O)NCCCOC(C)C)c1 (configuration not stated)	none
O=C1c2ccccc2C(=O)c2c1cccc2S(=O)(=O)Nc1ccc(Cl)cc1	Methyltransferases active
O=C(O)CNC(=O)CNC(=O)CNC(=O)CSC(=O)c1ccccc1	none
NC(=O)C1CCN(C(=O)CCc2nnc3n(Cc4ccc(F)cc4)c(=O)c4ccccc4n23)CC1	none
O=C(/C=C/c1ccccc1O)O[C@@H]1O[C@H](CO)[C@@H](O)[C@H](O)[C@H]1O	none
CCCn1c(=O)c2cc(F)ccc2n2c(SCc3ccc(F)cc3Cl)nnc12	none
COc1ccccc1CNS(=O)(=O)c1cc2[nH]c(=O)[nH]c2cc1C	none
CC(C)CCn1c(=O)c2ccccc2n2c(=O)n(Cc3c(F)cccc3Cl)nc12	none
C[C@@H]1O[C@@H](O[C@H]2[C@H](O[C@H]3[C@H](O[C@H]4CC[C@@]5(C)C(CC[C@]6(C)C5CC=C5[C@@H]7CC(C)(C)C[C@@H](O)[C@]7(C)CC[C@]56C)[C@@]4(C)CO)O[C@H](C(=O)O)[C@@H](O)[C@@H]3O)O[C@H](C(=O)O)[C@H](O)[C@@H]2O)[C@H](O)[C@H](O)[C@H]1O (some centres not stated)	none
O=C(c1ccccc1Cl)N1CCCC(C(=O)N2CCC(c3ccccc3)CC2)C1 (configuration not stated)	none
Cc1ccc(Cn2c(=O)c3ccc(C(=O)NC(C)C)cc3n3c(=O)n(C)nc23)cc1	none
CS(=O)(=O)Nc1ccc2oc3c(OC(F)F)ccc(C(=O)Nc4c(Cl)cncc4Cl)c3c2c1	Methyltransferases active
O=c1c2ccccc2n2c(=O)n(Cc3cccc(Cl)c3)nc2n1Cc1ccc(F)cc1	none
COc1ccc2cc3n(c2c1)CC(C)(C(=O)NCC1CCCO1)N(Cc1cccc(Cl)c1)C3=O (configuration not stated)	none
C=C1C(=O)O[C@@H]2/C=C(\CO)CC/C=C(/C=O)C[C@@H](O)[C@@H]12	Methyltransferases active
CCc1ccc(N2C(=O)c3c(C(=O)OC)ncn3CC2(C)C(=O)NCCCOC(C)C)cc1 (configuration not stated)	none
CCCn1c(=O)c2ccc(C(=O)NC(C)C)cc2n2c(=O)n(Cc3ccc(Cl)cc3)nc12	none
CNC(=O)N1CCC(C2CCN(C(=O)NCc3cccc(OC)c3)C2)CC1 (configuration not stated)	none
COc1cc(/C=C/c2cc(O)cc(O[C@@H]3O[C@H](CO)[C@@H](O)[C@H](O)[C@H]3O)c2)ccc1O	Methyltransferases active
CCc1cc2c(cc3n2CC(C)(C(=O)NC2CCCCC2)N(CC(C)c2ccccc2)C3=O)s1 (configuration not stated)	none
COC(C)(C)CCn1nc(Nc2c(C)cccc2C)c2cnc(Nc3ccc(OCCN4CCCC4)c(F)c3)nc21	Methyltransferases active
C=CCn1c(=O)c2ccc(C(=O)NCC(C)C)cc2n2c(=O)n(CC(=O)N(C)c3ccccc3)nc12	none
CC(=O)c1c(O)cc(O[C@@H]2O[C@H](CO)[C@@H](O)[C@H](O)[C@H]2O)cc1O	none
COc1cccc(C(=O)NC2CCN(c3cc(-c4cccs4)[nH]n3)CC2)c1OC	none
COc1cc2c(cc1-c1c(C)noc1C)ncc1[nH]c(=O)n([C@H](C)c3ccccn3)c12	Methyltransferases active!
CSc1ccc(CCN2C(=O)CSc3c(c4ccccc4n3C)C2C(=O)NCCC(C)C)cc1 (configuration not stated)	none
CSc1cccc(N2C(=O)c3cc(C(C)(C)C)nn3CC2(C)C(=O)NCCC(C)C)c1 (configuration not stated)	none
CCN(CC)C(=O)c1ccc(Nc2nc(OCC3CCCCC3)c3[nH]cnc3n2)cc1	Methyltransferases active
CC(C)CCn1c(=O)c2ccccc2n2c(CCC(=O)NCCCOC(C)C)nnc12	none
CCCn1c(=O)c2ccc(C(=O)NC3CCCCC3)cc2n2c(=O)n(CC(=O)Nc3cccc(C)c3)nc12	none
Cc1cc(C)c(S(=O)(=O)n2cc(C)cc2C)c(C)c1	Methyltransferases active
CCOc1ccccc1CN1C(=O)c2cc3ccccc3n2CC1(C)C(=O)NCCCOC(C)C (configuration not stated)	none
CCOC(=O)c1cc2n(n1)CC(C)(C(=O)NCc1ccc(Cl)cc1)N(Cc1ccc(C)o1)C2=O (configuration not stated)	none
CC1(C(=O)NC2CCCCCC2)Cn2nc(-c3cccs3)cc2C(=O)N1c1ccccc1F (configuration not stated)	none
C=CCn1c(=O)c2ccc(C(=O)NCC(C)C)cc2n2c(=O)n(CC(=O)NCc3ccccc3)nc12	none
Cc1ccc(NC(=O)Cn2nc3n(CC(C)C)c(=O)c4ccc(C(=O)NCC(C)C)cc4n3c2=O)cc1	none
COc1cc(Br)c(Nc2nc(-c3c(C)nc4ncccn34)cs2)c(Br)c1	none
CCc1cc2c(cc3n2CC(C)(C(=O)NC2CCCCC2)N(c2ccc(C(C)C)cc2)C3=O)s1 (configuration not stated)	none
COC(=O)c1cc2n(n1)CC(C)(C(=O)NC1CCC(C)CC1)N(CCc1ccc(Cl)cc1)C2=O (configuration not stated)	none
Cc1ccc(Cn2c(=O)c3ccc(C(=O)NCC(C)C)cc3n3c(=O)[nH]nc23)cc1	none
CCc1ccc(CN2C(=O)c3cc4ccccc4n3CC2(C)C(=O)NCCC(C)C)cc1 (configuration not stated)	none
CC(=O)c1c(C)c2cnc(Nc3ccc(N4CCNCC4)cn3)nc2n(C2CCCC2)c1=O	none
CCCn1c(=O)c2ccc(C(=O)NC3CCCCC3)cc2n2c(=O)n(CC(=O)NC(C)CC)nc12 (configuration not stated)	none
Fc1ccc2[nH]ccc2c1-c1nc(N2CCOCC2)c2sc(CN3CCN(CC4CC4)CC3)cc2n1	Methyltransferases active
C=C1C(=O)OC2C1CCC(=C)C1CC(OC(C)=O)C(=C)C12 (configuration not stated)	Methyltransferases active
CCC(C)NC(=O)c1ccc2c(=O)n(CC(C)C)c3nn(CC(=O)c4ccccc4)c(=O)n3c2c1 (configuration not stated)	none
CN(C)CCOC(c1ccccc1)c1ccccc1	none
COc1ncccc1-c1cc(-c2c(C)noc2C)c2cncn2c1	none
OCC1(CC2CC2)CCCN(Cc2ccc(C(F)(F)F)nc2)C1 (configuration not stated)	none
CN(C)S(=O)(=O)c1ccc2c(c1)/C(=C/c1cc3c([nH]1)CCCC3)C(=O)N2	none
CCN1CCN(Cc2ccc(Nc3ncc(F)c(-c4cc(F)c5nc(C)n(C(C)C)c5c4)n3)nc2)CC1	Methyltransferases active
CS(=O)(=O)c1cccc(CNc2nc(Nc3ccc4c(c3)CCC(=O)N4)ncc2C(F)(F)F)c1	Methyltransferases active
CC(C)CCNC(=O)C1(C)Cn2nc(C(=O)NCCCN3CCCCC3)cc2C(=O)N1C (configuration not stated)	none
CCCn1c(=O)c2ccc(C(=O)NC3CCCC3)cc2n2c(=O)n(CC(=O)c3cccc(OC)c3)nc12	none
COCCN1C(=O)c2c(-n3cccc3)c3cc(C)ccc3n2CC1(C)C(=O)NCCC(C)C (configuration not stated)	none
CCc1ccccc1NS(=O)(=O)c1cc2c(cc1C)n(C)c(=O)n2C	none
CCCn1c(=O)c2ccc(C(=O)NC(C)CC)cc2n2c(SCC(=O)Nc3ccc(C)c(C)c3)nnc12 (configuration not stated)	none
C=C1C(=O)OC2/C=C(\COC(C)=O)CC/C=C(\C=O)CC(OC(=O)CC(C)C)C12 (configuration not stated)	none
COc1cc(NC(=O)c2ccccn2)ccc1Cl	none
CN(C)CCOC(C)(c1ccccc1)c1ccc(Cl)cc1 (configuration not stated)	Methyltransferases active
